The panel holds about 83,000 compounds, 20% with a hit somewhere; the sample as a whole holds those more often.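 Activity criterion: percent growth below 10, measured after cells in 96-well plates were exposed to a single compound concentration for 48 hours.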 A number with no mark means an inactive call. Calls of active or inactive are those of the source.

For six compounds, growth results are on record in PubChem BioAssay (NCI).

What all share (assay): NCI-60 one-dose screen, 48 h (100 = growth as untreated, 0 = no growth, -100 = all killed)
The subject of one assay is NCI-H23 lung. Particulars: 10 µM unless noted.
The next assay relates to NCI-H226 lung. The settings on record: 10 µM unless noted.
Another assay concerns NCI-H322M lung. Particulars: 10 µM unless noted.
Another assay concerns HOP-62 NSCLC. The settings on record: 10 µM unless noted.
The test system of a further assay is NCI-H460 lung. Particulars: 10 µM unless noted.
In a further assay the test system is HOP-92 NSCLC. Particulars: 10 µM.
The subject of the next assay is NCI-H522 lung. The settings on record: 10 µM unless noted.
The subject of another assay is A549/ATCC NSCLC. The settings on record: 10 µM unless noted.
Another assay concerns 786-0 renal. The settings on record: 10 µM unless noted.
In another assay the test system is COLO 205 colon. The settings on record: 10 µM unless noted.
A further assay concerns DU-145 prostate. Particulars: 10 µM unless noted.
A further assay has as its system K-562 leukemia. Particulars: 10 µM unless noted.
Another assay deals with MALME-3M melanoma. Particulars: 10 µM unless noted.
In another assay the test system is MDA-MB-231 breast. The settings on record: 10 µM unless noted.
Another assay has as its system SF-268 CNS. Particulars: 10 µM unless noted.
Another assay deals with SF-295 CNS. The settings on record: 10 µM unless noted.
The test system of another assay is SF-539 CNS. The settings on record: 10 µM unless noted.
A further assay relates to UACC-257 melanoma. The settings on record: 10 µM unless noted.

Turning to `C#Cc1ccc(C(=O)NCc2ccc(/C=C/C(=O)c3nccn3C)cc2)cc1`, the growth is 10% with NCI-H23 lung; 31.9% in the assay with NCI-H226 lung; 12.5% in the assay on NCI-H322M lung; 27.5% with HOP-62 NSCLC; -45.4% (active) in the assay on NCI-H460 lung; -0.611% (active) in the assay on HOP-92 NSCLC. Also, the growth with NCI-H522 lung is 25.9%; with A549/ATCC NSCLC it was 13.4%; in the assay on 786-0 renal, 19.3%; in the assay on COLO 205 colon it was 22.8%; in the assay with DU-145 prostate it was 21%; in the assay on K-562 leukemia, 18.8%. The growth in the assay with MALME-3M melanoma was 69.5%; with MDA-MB-231 breast, 16.1%; in the assay with SF-268 CNS, 13.5%; in the assay with SF-295 CNS, 20.7%; in the assay on SF-539 CNS it was -17% (active); with UACC-257 melanoma it was 67.7%.
`CC1(C)CC[C@]2(CN)CC[C@]3(C)C(=CC[C@@H]4[C@@]5(C)CCCNC(C)(C)[C@@H]5CC[C@]43C)[C@H]2C1`: the growth is 104% in the assay with NCI-H23 lung; 105% with NCI-H226 lung; 99% in the assay on NCI-H322M lung; 93.9% in the assay with HOP-62 NSCLC; 99.5% with NCI-H460 lung; 81.2% with HOP-92 NSCLC. The growth is 105% with NCI-H522 lung; 92.2% with A549/ATCC NSCLC; 92.8% with 786-0 renal; 109% with COLO 205 colon; 109% in the assay with DU-145 prostate; 3.16% (active) in the assay with K-562 leukemia. The growth is 102% in the assay on MALME-3M melanoma; 106% in the assay on MDA-MB-231 breast; 98.6% in the assay with SF-268 CNS; 104% in the assay on SF-295 CNS; 99.7% with SF-539 CNS; 117% with UACC-257 melanoma.
`COc1ccc(NC(=O)CSc2nnc(-c3ccc4nc(-c5ccccc5)[nH]c4c3)o2)cc1`: the growth in the assay on NCI-H23 lung is 96.3%; in the assay with NCI-H226 lung, 96.2%; with NCI-H322M lung, 98%; with HOP-62 NSCLC, 101%; with NCI-H460 lung it was 99.8%; in the assay on HOP-92 NSCLC it was 99.4%. Besides, the growth is 94.2% with NCI-H522 lung; 101% with A549/ATCC NSCLC; 96.3% in the assay with 786-0 renal; 108% in the assay with COLO 205 colon; 104% in the assay on DU-145 prostate; 84.2% in the assay with K-562 leukemia. Besides, the growth in the assay with MALME-3M melanoma is 99.2%; in the assay with MDA-MB-231 breast, 97.1%; in the assay on SF-268 CNS, 101%; in the assay with SF-295 CNS it was 102%; in the assay on SF-539 CNS, 96.2%; in the assay with UACC-257 melanoma it was 106%.
Turning to `COc1cc(/C=C2\C(=O)Nc3ccccc32)ccc1OCc1ccc(F)cc1`, the growth with NCI-H23 lung was 99%; in the assay on NCI-H226 lung it was 100%; in the assay on NCI-H322M lung, 103%; with HOP-62 NSCLC it was 100%; in the assay on NCI-H460 lung it was 86.4%; with HOP-92 NSCLC, 99.8%. Further, the growth is 91.9% with NCI-H522 lung; 108% in the assay on A549/ATCC NSCLC; 107% in the assay on 786-0 renal; 111% in the assay on COLO 205 colon; 106% with DU-145 prostate; 104% in the assay with K-562 leukemia. In addition, the growth in the assay on MALME-3M melanoma was 99.8%; with MDA-MB-231 breast it was 100%; in the assay with SF-268 CNS it was 105%; in the assay with SF-295 CNS it was 102%; with SF-539 CNS it was 102%; in the assay on UACC-257 melanoma, 118%.
For `COc1c(N2CC3CCCNC3C2)c(F)cc2c(=O)c(C(=O)N/N=C/c3ccc(F)cc3)cn(C3CC3)c12` (stereo not drawn), the growth in the assay on NCI-H23 lung is 87.9%; with NCI-H226 lung, 109%; in the assay on NCI-H322M lung, 93.3%; with HOP-62 NSCLC, 98.9%; in the assay on NCI-H460 lung, 97.6%; in the assay with HOP-92 NSCLC, 50.2%. Also, the growth in the assay on NCI-H522 lung was 94.1%; in the assay on A549/ATCC NSCLC, 91.5%; in the assay on 786-0 renal it was 69.2%; with COLO 205 colon it was 96.3%; in the assay on DU-145 prostate it was 102%; in the assay with K-562 leukemia, 18.9%. Further, the growth was 86.3% in the assay on MALME-3M melanoma; 82.3% with MDA-MB-231 breast; 82.9% in the assay with SF-268 CNS; 97.7% in the assay on SF-295 CNS; 87.7% with SF-539 CNS; 79.5% in the assay on UACC-257 melanoma.
On to `CC(=O)N1C(=S)NC(=O)C1CC(C)C` (stereo not drawn), for which the growth in the assay on NCI-H23 lung was 106%; in the assay on NCI-H226 lung, 100%; with NCI-H322M lung it was 97.6%; in the assay on HOP-62 NSCLC it was 99.8%; in the assay on NCI-H460 lung, 106%; in the assay on HOP-92 NSCLC, 98.9%. The growth with NCI-H522 lung was 94.9%; in the assay on A549/ATCC NSCLC, 101%; in the assay on 786-0 renal, 97.6%; in the assay with COLO 205 colon it was 110%; in the assay with DU-145 prostate it was 110%; in the assay on K-562 leukemia it was 106%. In addition, the growth in the assay with MALME-3M melanoma is 102%; in the assay with MDA-MB-231 breast, 103%; in the assay with SF-268 CNS, 102%; in the assay on SF-295 CNS it was 102%; in the assay with SF-539 CNS, 102%; in the assay on UACC-257 melanoma, 104%.
